HT1080NT lethal: qHTS for induction of synthetic lethality in tumor cells producing 2HG: qHTS for the HT-1080-NT fibrosarcoma cell line; HT-1080-NT fibrosarcoma viability, CellTiter-Glo ATP luminescence, 48 h; Potency, µM (titrated, usually from 46.1 µM), for the others: at the top dose activity, negative = less viability, most hits filed as cytotoxic; actives 1.6% (n = 360,000);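 note: NT is the 2HG producing partner of a matched IDH1 knockdown line; 0% = DMSO-treated cells and -100% = media-only wells without cells; nearly all actives have a fitted effect of over 55% in size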
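Toxicity toward the 2HG-producing NT line was scored as %Activity, normalised to DMSO and no-cell wells, from CellTiter-Glo luminescence after 48 hours' treatment.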
MCF10A rerep: A quantitative high throughput screen for small molecules that induce DNA re-replication in MCF 10a normal breast cells. actives 2.9% (n = 350,000). Potency, µM (series often up to 46.1 µM), inactives show at the top dose activity, positive = re-replication, usual class: activators. MCF 10A DNA re-replication, Hoechst nuclear intensity, 48 h; note: % of control where 0% means no effect; nearly all actives have a fitted effect of over 50% in size
KB-3-1 cytotox: qHTS assay for MDR1-selective chemotherapeutics: Primary screen using the parental adenocarcinoma cell KB-3-1. Potency, µM (top dose mostly 46.1 µM), usual class: cytotoxic. KB-3-1 viability, CellTiter-Glo ATP luminescence, 72 h. actives 1.4% (n = 400,000); note: % is set by controls: 0 for no effect and ±100 for the full control effect; nearly all actives have a fitted effect of over 60% in size
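Luminescent ATP read-out (CellTiter-Glo) measures survival of drug-naive KB-3-1 cells after 72 h compound exposure at 37 °C. Titration series was screened from lowest to highest concentration, with DMSO vehicle plates as background controls.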
SW480 rereplic: A quantitative high throughput screen for small molecules that induce DNA re-replication in SW480 colon adenocarcinoma cells; Potency, µM (top dose mostly 46.1 µM), for inactives: top-dose re-replication activation, hits mostly activators; AID 624297, 2012; SW480 DNA re-replication, Hoechst DNA content imaging, 48 h; actives 1.8% (n = 340,000); note: % of control where 0% means no effect; nearly all actives have a fitted effect of over 55% in size
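Cells (250 per well) received 23 nL compound or DMSO by pin tool and were kept 48 hr at 37 C, 5% CO2. Nuclei were then stained with Hoechst for 40 min and scanned for DNA content.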
HT1080 IDH1KD tx: qHTS for induction of synthetic lethality in tumor cells producing 2HG: qHTS for the HT-1080-IDH1KD cell line; actives 2% (n = 360,000); HT-1080 IDH1 knockdown viability, ATP luminescence, 48 h; Potency, µM (doses to about 46.1 µM), without a hit: at the top dose activity, negative = toxicity, hits mostly cytotoxic; AID 686971, 2013;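 note: 0% = DMSO wells and -100% = cell-free medium wells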
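% activity derives from luminescence (CellTiter-Glo), normalised to DMSO and no-cell wells. HT-1080-IDH1KD cells, 750/well, had 48 h compound exposure at 37 °C.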
KB-V1 cytotox: qHTS assay for MDR1-selective chemotherapeutics: Primary screen using the drug-selected MDR subline cells KB-V1. actives 3.4% (n = 400,000). Potency, µM (doses to about 46.1 µM), usual class: cytotoxic. KB-V1 MDR cells viability, CellTiter-Glo, 72 h; note: % is set by controls: 0 for no effect and ±100 for the full control effect; nearly all actives have a fitted effect of over 60% in size
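Cytotoxicity via CellTiter-Glo luminescence after 72 h compound exposure at 37 degrees C. Cells: drug-selected KB-V1 line, DMEM phenol-red free plus 10% FBS. Compounds tested at multiple concentrations; normalized data fitted to concentration-effect curves.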
Starred values were filed as active, the others as inactive; i = inactive; ? = inconclusive; nt = no result given; ! = repeats disagree; [ ] = another dose, or the depositor's remark. This is a sample that favours compounds with a hit; in the whole collection about 7.9% have one here. Calls come from the whole dose curve; as a rule, active = well fitted curve in the direction sought with a large enough effect; inconclusive = small, poorly fitted or top-dose-only effect, or another doubt; inactive = no such curve, though single readings can be large; an effect the other way counts as inactive or inconclusive. Potency is the fitted concentration of half-maximal effect.

SMILES	HT1080NT lethal	MCF10A rerep	KB-3-1 cytotox	SW480 rereplic	HT1080 IDH1KD tx	KB-V1 cytotox
COc1cc(/C=N/NC(=O)c2nnn(-c3nonc3N)c2C(C)C)ccc1OCc1ccc(F)cc1	?	?	?	?	12µM*	i
Cc1ccc(N2C(=O)CS(=O)(=O)C23C(=O)N(Cc2cccc(F)c2)c2ccccc23)cc1Cl (centres undefined)	nt	nt	i	nt	nt	?
Cc1ccc(S(=O)(=O)N2CCCN(c3nc4cc(C)ccc4cc3C#N)CC2)cc1	16%	?	i	-3%	-3%	?
CC(C)N(C(=O)[C@H]1C[C@H](CC(=O)NCCN2CCOCC2)C(=O)N2CCc3c([nH]c4cc(-c5ccco5)ccc34)[C@]12C)C(C)C	-21%	-38%	i	16µM*	-13%	i
COc1ccc(CC(=O)N2CCN(c3ccc(F)cc3)CC2)cc1	22%	2%	i	-7%	29%	i
COc1ccc(C(c2sc3ncnn3c2O)N2CC(C)OC(C)C2)cc1OC (centres undefined)	-7%	-4%	?	?	-1%	i
Cc1nc(SC(C)C(=O)NCC2CCCO2)c2cc(-c3ccccc3)sc2n1 (centres undefined)	-9%	12µM*	?	?	?	?
Cc1ccc(CNC(=O)CCCn2c(=O)c3ccccc3n(Cc3ccc(Cl)cc3)c2=O)cc1	nt	nt	i	nt	nt	i
CCCCCCCCCCS(=O)(=O)N/N=C/c1ccccc1OC	?	18µM*	i	-2%	?	i
CN(C)Cc1csc(NC(=O)Nc2ccccc2-c2ccccc2)n1	?	nt	i	nt	?	i
Cc1ccc(OCc2nc(-c3ccc(C(=O)N4CCN(c5cc(Cl)ccc5C)CC4)cc3)oc2C)cc1	nt	nt	i	nt	nt	i
COc1ccc(-c2c(-c3ccc(OCC(=O)NN)cc3O)n[nH]c2C(F)(F)F)cc1	-22%	23µM*	i	?	-12%	i
CCS(=O)(=O)N1CCC(C(=O)NCCCOC)CC1	-1%	?	i	15µM*	2%[9.24 µM]	i
CN(C)c1nc(N)nc(CSc2nnnn2C)n1	16%	-3%	i	-2%	16%	?
Nc1ccc(C=Cc2ccc(N)cc2)cc1	-28%	nt	i	nt	?	i
CCCn1ccc2c(OCC(=O)Nc3ccccc3C(=O)OCC)cccc2c1=O	nt	nt	i	nt	nt	i
COc1ccc(NC(=O)NCC2CCN(Cc3ccccc3F)CC2)c(OC)c1	nt	nt	i	nt	nt	i
Cc1ccc(/C=N/NC(=O)c2n[nH]c3c2CCCC3)cc1	0.16µM*	?	?	0.73µM*	0.13µM*	1.2µM*
CSCCC(NC(=O)COc1ccccc1)C(=O)N(C)Cc1c(F)cccc1Cl (centres undefined)	-6%	nt	i	nt	-4%	?
Cc1ccc(CN2[C@H]3CCCC[C@@H]3OCCS2(=O)=O)cc1	nt	nt	i	nt	nt	?
CCOc1ccccc1N1CCN(C(=O)c2ccc(Cl)c(S(=O)(=O)N3CCCCC3)c2)CC1	-21%	?	i	-5%	-24%	7.3µM*
Cc1ccc(N=c2oc3cc(O)ccc3cc2C(N)=O)cc1	?	9.2µM*	i	16µM*	?	i
CCN(CC(=O)Nc1ccc2c(c1)OCCO2)Cc1cc(=O)oc2c(C)c(C)ccc12	-10%	-1%	i	6%	-6%	4.1µM*
COc1cc(NC(=O)Nc2nc(C(N)Cc3ccc(C(F)(F)F)cc3)cs2)cc(OC)c1OC (centres undefined)	21µM*	nt	?	nt	18µM*	i
COc1ccc(NC(=O)c2oc3ccccc3c2NC(=O)Cc2ccc(F)cc2)c(OC)c1	nt	nt	i	nt	nt	?
SMILES	HT1080NT lethal	MCF10A rerep	KB-3-1 cytotox	SW480 rereplic	HT1080 IDH1KD tx	KB-V1 cytotox
CN(C)S(=O)(=O)c1cccc(NC(=O)C2CCCN(C(=O)c3ccc(Cl)cc3)C2)c1 (centres undefined)	5%	nt	?	nt	4%	?
CCCc1cc(-c2n[nH]c(C)c2-c2ccc(C(=O)OCC)o2)c(O)cc1O	?	0%	i	1%	?	i
Cc1onc(-c2c(F)cccc2Cl)c1C(=O)Nc1sc2c(c1C(N)=O)CCC2	11µM*	5µM*	?	?	14µM*	?
N=C1S/C(=C\c2cccc3ccccc23)C(=O)N1c1ccc(F)cc1	?	?	7.3µM*	18µM*	-28%	7.3µM*
CC(C)c1ccc(N(C(=O)c2snc(C(N)=O)c2N)C(C(=O)NCC2CCCO2)c2ccc(N(C)C)cc2)cc1 (centres undefined)	-15%	?	?	2%	?	21µM*
CC(C)CC(=O)NC(=S)Nc1ccc(S(=O)(=O)NC(C)(C)C)cc1	-15%	5%	i	3%	-12%	15µM*
Cc1ccc(C)c(N=Nc2ccc(O)c3ncccc23)c1	?	16µM*	i	5%	?	?
COc1cccc(/C=C2/Sc3ccc(C(=O)NCCN4CCCCCC4)cc3NC2=O)c1	?	21µM*	i	?	-16%	i
O=S(=O)(c1ccc(Br)cc1)c1nc(-c2cccs2)oc1SCc1ccccc1F	nt	nt	i	nt	nt	i
COC(=O)c1ccc(C(C(=O)NC2CCCCC2)N(CCc2ccccc2)C(=O)Cc2cccs2)cc1 (centres undefined)	8%	-8%	i	-8%	21%	i
C=CCOc1cccc(C2C(C(=O)c3cc4ccccc4o3)=C(O)C(=O)N2c2cc(C)on2)c1 (centres undefined)	?	21µM*	i	?	-6%	i
O=C(NCC1CCCN(Cc2cccc(C(F)(F)F)c2)C1)c1ccc(F)cc1 (centres undefined)	-1%	6%	i	?	3%	i
CCOc1cc(CNCCO)cc(Br)c1OCc1cccs1	?	-3%	i	3%	11µM*	i
O=C(c1ccc(N2CCCCC2)c([N+](=O)[O-])c1)N1CCN(S(=O)(=O)c2ccccc2)CC1	2%	-7%	i	-108%	-5%	i
CCCCCCCn1ccc(=N)cc1	?	?	4.6µM*	?	?	i
CCOc1ccc(C(CC(=O)Nc2cc(C)c(Cl)cc2OC)N2Cc3ccccc3C2=O)cc1OC (centres undefined)	nt	nt	i	nt	nt	?
Cc1ccc(CNC(=O)C2CCN(c3nn4cc(-c5ccc(F)cc5)nc4s3)CC2)cc1	nt	nt	i	nt	nt	i
Cc1cc(=O)n(Cc2ccc(F)cc2Cl)c2c1c(C)nn2C	nt	nt	i	nt	nt	?
O=C(NNc1ccccc1)C(=O)NNS(=O)(=O)c1ccc([N+](=O)[O-])cc1	2.1µM*	-4%	?	-11%	5.8µM*	i
